# PMC4552634, “A New Set of Chemical Starting Points with Plasmodium falciparum Transmission-Blocking Potential for Antimalarial Drug Discovery” (PLoS ONE, 2015)
# The whole screen tested about 13,000 compounds, of which about 3,200 (25%) showed an effect of 50% or more. This is one part of the list.
# System: P. falciparum stage V gametocytes
# Set-up: BacTiter-Glo ATP luminescence viability of purified stage V gametocytes in 384-well plates, per cent inhibition versus DMSO
# Details: 48 h, 5 µM; inhibitor
row,SMILES,% Inhibition [%]
1,CC(C)(C)c1ccc(NC(=O)c2cccc(CN3CCCN(Cc4ccc(F)cc4)CC3)c2)cc1 [TCMDC-135985],-30.03
2,CCN(CCO)Cc1ccc(-c2ccc(NS(=O)(=O)c3cccc4cccnc34)cc2)cc1 [TCMDC-136477],-29.46
3,CCCc1c(C(=O)OCC)c2cc(O)ccc2n1-c1ccc(OC)cc1 [TCMDC-125126],-66.75
4,CC(=O)Nc1ccc(CN2CCC(CNC(=O)c3cc(-c4cccc(C(F)(F)F)c4)cs3)C2)cc1.O=C(O)C(F)(F)F (stereo not drawn) [TCMDC-134456],0.3319
5,c1ccc(C2CCN(Cc3ccc(-c4c[nH]c5nc(NC6CCCC6)ncc45)cc3)CC2)cc1 [TCMDC-133772],-64.75
6,COc1ccc(C(=O)NCc2ccc(N)nc2C)cc1Nc1ncc(-c2cccc(N(C)C)c2)cn1 [TCMDC-132420],-21.32
7,Cc1cc(C)cc(OCC(O)CN(Cc2cc(Cl)cc(Cl)c2)C(=O)Nc2ccc(Cl)cc2)c1 (stereo not drawn) [TCMDC-141475],25.73
8,O=C(Cc1cn(-c2ccccc2)nc1-c1ccc(Cl)cc1)Nc1nccs1 [TCMDC-124872],-9.075
9,CC(C)CNCc1cccc(-c2cccc(CNCCCN3CCN(C)CC3)c2)c1 [TCMDC-140483],101.9
10,CCN(CC)CCN(Cc1ccc(-c2ccc(C(F)(F)F)cc2)cc1)C(=O)Cn1c(CCc2cccc(F)c2F)cc(=O)cc1-c1ccccc1 [TCMDC-141688],100.1
11,CN1CCN(c2ncnc3ccc(NC(=O)Nc4ccc(Cl)c(Cl)c4)cc23)CC1 [TCMDC-139439],21.32
12,COc1cc(C(=O)NC2CCN(Cc3ccccc3)CC2)ccc1-c1cc2cc(Cl)c(Cl)cc2[nH]1 [TCMDC-141286],1.884
13,CC[C@H](C)CNC(=O)c1cncc(-c2ccc(CNC3CCCC3)cc2)c1 [TCMDC-134232],8.826
14,CCCCN(CCCC)Cc1cc(N(C)c2ccc([N+](=O)[O-])cn2)ccc1O [TCMDC-137484],-6.258
15,CC[C@H]1CN2CC[C@@H]1C[C@H]2[C@H](O)c1cc(N2CCSCC2)nc2ccc(OC)cc12 [TCMDC-141424],79.98
16,O=C(Cc1cccc(OCCCN(Cc2cccc(C(F)(F)F)c2Cl)CC(c2ccccc2)c2ccccc2)c1)NCc1ccco1 [TCMDC-141563],90.42
17,O=C(NCc1ccc(C(=O)NC2CCCCC2)cc1)c1ccc(O)c(-c2ccc(Cl)c(Cl)c2)c1 [TCMDC-140825],-4.793
18,COc1ccc2nccc([C@@H](O)CN3CCC(NC(=O)C(c4cc5ccccc5o4)N4CCN(c5ccc(F)cc5)CC4)CC3)c2c1 (stereo partly drawn) [TCMDC-140996],-29.58
19,O=C(Nc1ccnc2ccccc12)NC1CCN(CCc2ccccc2)CC1 [TCMDC-139687],38.02
20,O=C(/C=C/c1ccc(Cl)c(Cl)c1)NC1CCC(CN2CCC(c3nc4ccccc4n3CCCO)CC2)CC1 (stereo not drawn) [TCMDC-140313],5.954
21,CN1CCN(C(C(=O)NCc2cc(Cl)cc(Cl)c2)c2ccc(NC(=O)Nc3ccccc3)cc2)CC1 (stereo not drawn) [TCMDC-135287],18.98
22,O=[N+]([O-])c1cccc(Nc2nccc(-c3cnn4ncccc34)n2)c1 [TCMDC-138697],-28.72
23,CC(C)COc1ccc(Cl)cc1Cc1ccc(-c2nc3c(F)cccc3[nH]2)o1 [TCMDC-136661],74.56

row,SMILES,% Inhibition [%]
1,O=C(Nc1ccc(-c2nc3ccccc3[nH]2)cc1)c1cccc(S(=O)(=O)N2CCCC2)c1 [TCMDC-125262],-9.526
2,CN(C)CCCOc1ccc(CN2CC[C@H](NC(=O)c3ccc(Cl)c(Cl)c3)C2)cc1Br [TCMDC-140283],16.89
3,Cc1nc2ccccc2n1C1CC2CCC(C1)N2CCCC1(c2ccccc2)CCN(C(=O)OCc2ccccc2)CC1 (stereo not drawn) [TCMDC-138708],52.65
4,Cc1cc(N)c2cc(NC(=O)c3ccc4ccccc4c3)ccc2n1 [TCMDC-139362],110.4
5,O=C(O)C(F)(F)F.O=C1CCCN1CCCNCc1ccc(-c2ccc(-c3nc4cc(F)ccc4[nH]3)cc2)cc1 [TCMDC-132759],-31.18
6,CCN(Cc1ccc(-c2ccc(C(F)(F)F)cc2)cc1)C(=O)Cn1c(SCc2cccc(F)c2F)cc(=O)c2cc(CN3CCCCC3)ccc21 [TCMDC-141592],106.5
7,O=C(/C=C/c1ccc(Cl)c(Cl)c1)N1CCCC(CCCN2CCC(c3c[nH]c4ccccc34)CC2)C1 (stereo not drawn) [TCMDC-139505],18.14
8,Cc1cccc2c(/C=C/C(=O)NC3CCC(CCN4CCc5ccc(C#N)cc5CC4)CC3)c[nH]c12 (stereo not drawn) [TCMDC-139665],43.65
9,C[C@@H](CNc1ccnc(Nc2ccc3[nH]c(=O)[nH]c3c2)n1)c1ccccc1 [TCMDC-136803],-37.25
10,COC(=O)c1ccc(C(=O)NCCCCN2CCC(c3ccc4c(c3OC)CCCC4)CC2)cc1-c1ccc(C(F)(F)F)cc1 [TCMDC-138705],-64.43
11,O=c1cc(NCCCNC(CNCCc2ccccc2)c2cc(Br)cc(Br)c2)[nH]c2ccccc12 (stereo not drawn) [TCMDC-140370],-71.22
12,CN1CCN(c2nsc3ccc(-c4ccc(NC(=O)Nc5ccccc5)cc4)cc23)CC1 [TCMDC-133437],50.88
13,CC(=O)Nc1ccc(C(=O)NC2CCN(c3ccnc4cc(Cl)ccc34)C2)cc1 (stereo not drawn) [TCMDC-133650],-2.707
14,CCNC(=O)Nc1ccc(N(C)c2ccnc(NC3CC3)n2)cc1 [TCMDC-138763],40.84
15,O=C(Nc1ccsc1)Nc1cccc(-c2cccc(-c3nc4ccccc4[nH]3)c2)c1 [TCMDC-133212],-2.113
16,COc1ccc2ncc(Cl)c([C@@H](O)CN3CCC(NCc4cc5c(cn4)OCCO5)CC3)c2c1 [TCMDC-135470],13.81
17,CCOC(=O)c1nc2ccc(SC3CCCCC3)cn2c1Br [TCMDC-138030],0.4377
18,COc1ccc2nccc([C@@H](O)CN3CCC(NC(=O)c4cccc(-c5cc(C)no5)c4)CC3)c2c1 [TCMDC-141133],-80.32
19,Cc1ccc(C2CCN(CCCCNC(=O)c3ccc(NC(=O)c4ccc(Cl)cc4)cc3)CC2)c(C)c1 [TCMDC-138354],9.967
20,COc1cc2nc(NCCCOC(C)C)n3nc(-c4ccccc4)nc3c2cc1OC [TCMDC-124450],5.714
21,CC(C)CCN1CCC(Oc2cccc(NC(=O)c3ccc(C(F)(F)F)cc3)c2)CC1 [TCMDC-133738],13.2
22,c1nc2nc3c(c(Nc4ccc5c(c4)CCC5)n2n1)CCC3 [TCMDC-123573],-7.89
23,O=C(NCCCN1CCC(NC(=O)c2ccc(-c3cccnc3)cc2)CC1)c1ccc(Cl)c(Cl)c1 [TCMDC-133357],16.57

row,SMILES,% Inhibition [%]
1,COc1ccc(CNC(=O)c2cnc3c(O)cccc3c2Nc2cccc(NC(=O)c3ccc(Cl)c(Cl)c3)c2)cc1.O=C(O)C(F)(F)F [TCMDC-139607],97.23
2,CCn1c(-c2nonc2N)nc2c(-c3cc4ccccc4s3)ncc(C(=O)N3CCC(N)C3)c21 (stereo not drawn) [TCMDC-135281],101.1
3,CN(Cc1cccc(C#N)c1)C1CCN(c2cc(NC(=O)c3ccc(F)cc3)ccn2)CC1 [TCMDC-134974],-6.144
4,CC(C)(C)N1CCC(N(Cc2ccc(-c3ccc(C(F)(F)F)cc3)cc2)C(=O)Cn2c(CCc3cccc(F)c3F)cc(=O)c3ccccc32)CC1 [TCMDC-136007],109.9
5,O=c1cc(NCCC(CNCc2ccoc2)NCc2cc(Br)cc(Br)c2)[nH]c2ccccc12 (stereo not drawn) [TCMDC-140343],58.98
6,CN(C)S(=O)(=O)c1cc(-c2ccc3nccc(-c4cccc(S(N)(=O)=O)c4)c3c2)cnc1N [TCMDC-134230],96.42
7,Cn1cncc1CNCc1ccc(-c2cccc(-c3nc4ccccc4[nH]3)c2)cc1.O=C(O)C(F)(F)F [TCMDC-132569],52.47
8,COc1ccc(CC(=O)Nc2ccc(Nc3nc(C)cc(N4CCCC4)n3)cc2)cc1 [TCMDC-124966],-9.476
9,CCC(Cc1cnc2nc(N)nc(N)c2n1)c1ccc(C(=O)N[C@@H](CCC(=O)O)C(=O)O)cc1 (stereo partly drawn) [TCMDC-137768],-32.96
10,c1cc(Nc2nc(-c3ccc(-c4csc(Nc5ccncc5)n4)cc3)cs2)ccn1 [TCMDC-139725],127.3
11,Fc1ccccc1COc1ccc(Nc2ncnc3ccc(I)cc23)cc1Cl [TCMDC-138627],9.829
12,CCOC(=O)c1[nH]c(-c2cccnc2)nc1NC(=S)NCc1ccccc1 [TCMDC-138784],-4.964
13,CCCCCn1c(Sc2ccc(C#N)c([N+](=O)[O-])c2)nnc1-c1cc(OC)cc(OC)c1 [TCMDC-135588],-41.27
14,O=C(NCc1ccccc1[S+]([O-])c1ccccc1CO)C(F)(F)F (stereo not drawn) [TCMDC-137886],0.169
15,O=c1cc(NCCCNCc2ccc(C(F)(F)F)s2)[nH]c2ccccc12 [TCMDC-140767],-70.92
16,CC(C)Nc1cc(C(=O)N[C@@H](Cc2ccccc2)[C@H](O)CNC(C)(C)c2cccc(C(F)(F)F)c2)cc(N2CCCCS2(=O)=O)c1 [TCMDC-135204],0.5792
17,C=C(NC(=O)c1cc(C)cc(C)c1)C(=O)OC [TCMDC-131725],5.196
18,COc1cc2c(cc1S(=O)(=O)c1ccc(COc3ccc(C(F)(F)F)cc3)cc1)CNCC2 [TCMDC-134479],-1.894
19,CCN(CC)S(=O)(=O)c1ccc(C(=O)Oc2ccccc2N(Cc2ccc(OC)cc2)C2=NS(=O)(=O)c3ccccc32)cc1 [TCMDC-125657],32.63
20,O=C(Nc1cccc(-c2ccc(-c3nc4ccc(C(F)(F)F)cc4[nH]3)cc2)c1)c1ccncc1 [TCMDC-136967],-31.79
21,O=C(Nc1ccc(Cn2ncc(N3CCCNCC3)c(Cl)c2=O)cc1)Nc1ccc(F)cc1[N+](=O)[O-] [TCMDC-141926],-31.19
22,Cc1cc(NCCC(=O)NCCOc2ccccc2)nc(NCc2ccccc2C)n1 [TCMDC-134900],9.691
23,CC(C)c1sc(-c2ccc(C(C)(C)C)cc2)nc1C(=O)NCCCN1CCCC1=O [TCMDC-133691],25.46
